An excerpt weighted towards active compounds, which were near 11% of everything screened.
PNC assembly inh: perinucleolar compartment assembly inhibition; AID 2417; activity change (PNC), negative = inhibition, % at 10 µM; PC3M PTB-GFP, PNC prevalence imaging, 16 h; active compounds read low; 140,000 tested, 3.1% active;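 active = readout at or below -70, meaning at least 70% loss of cells showing the perinucleolar compartment, a nuclear body marking cancer cells; inconclusive = readout between -30 and a set limit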;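 also: plate controls were DMSO wells for no effect and camptothecin positive control wells for full effect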
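Read-out is percentage of cells bearing a perinucleolar compartment, from automated 20x imaging of fixed, Hoechst-stained PC3M PTB-GFP cells. Cells were seeded 4 h, then exposed 16 h to compound (23 nl of library stock) in duplicate plates.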
IMPase inh: cell-permeable inhibitors of inositol monophosphatase (IMPase); 120,000 tested, under 10 active; CHO-M1 cells, IP1 accumulation, HTRF TR-FRET ratio; P97697; inhibition (IP1 accumulation), % at 46.1 µM; active = well fitted curve in the direction sought with a large enough effect in the signal ratio, not every such curve was filed as active; inconclusive = small, poorly fitted or top-dose-only effect, or a change in a side signal; inactive = no such curve, though single readings can be large or run the other way; the % refers to the signal ratio;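 also: cells stimulated with carbachol in lithium chloride buffer; plate controls were DMSO basal wells for no effect and reference inhibitor wells for full effect; higher means more IMPase inhibition seen as more IP1 and lower FRET ratio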
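CHO-M1 cells (CHO stably expressing M1 receptor), compound up to 46 uM final, stimulated with carbachol (50 uM as added) in buffer with 50mM LiCl, pH 7.4, 30 min at 37C. Cytosolic IP1 read by TR-FRET; AC50 from Hill fits.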
IMPase Li cell: IMPase inhibition in cells with lithium potentiation | CHO-M1 cells, IP1 TR-FRET (IP-One), carbachol + lithium | Potency, µM (highest dose often 59.4 µM), for the others: at the top dose activity, negative = IMPase inhibition, actives largely listed as inhibitors | 210,000 tested, 0.35% active | AID 1457;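 also: IP1 builds up when IMPase is blocked and the TR-FRET signal falls; potency is read from the fitted curve at half-maximal effect; plate controls were basal vehicle for no effect and high inhibitor control for full effect; nearly all actives have a fitted effect of over 50% in size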
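CHO cells stably expressing M1 receptor (2000/well) were cultured 16–30 h, then exposed to compounds with a small lithium addition for 30 min at 37C. IP1 was measured by TR-FRET competition; AC50 from Hill fits.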
HPGD block: blocks human HPGD enzyme activity | 150,000 tested, 4.3% active | purified HPGD, NADH fluorescence kinetic, PGE2 substrate | Potency, µM, for inactives: top-dose activity change, negative = inhibition, most hits filed as inhibitors | P15428; active = well fitted inhibition curve with a large enough effect, not every such curve was filed as active; inconclusive = small, poorly fitted or top-dose-only effect, or another doubt; inactive = no such curve, though single readings can be large or run the other way; also: potency is read from the fitted curve at half-maximal effect
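NADH formation kinetics: reaction with 30 uM PGE2 and 1 mM NAD+ (final), 20 nM enzyme, Tris-HCl pH 8 with Tween 20, after 15 min compound preincubation at room temperature. Fluorescence change, last versus first of five reads.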
ALDH1A1 inh: inhibitors of human aldehyde dehydrogenase 1A1; Potency, µM (top dose mostly 75.3 µM), inactives show at the highest dose activity, negative = inhibition, hits mostly inhibitors; 220,000 tested, 7.3% active; AID 1030; P00352; Purified ALDH1A1, NADH fluorescence, propionaldehyde substrate; active = well fitted inhibition curve with a large enough effect, not every such curve was filed as active; inconclusive = small, poorly fitted or top-dose-only effect, or another doubt; inactive = no such curve, though single readings can be large or run the other way;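 also: potency is read from the fitted curve at half-maximal effect; plate controls were no enzyme wells and a reference inhibitor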
12-hLO inh: inhibitors of human 12-lipoxygenase (ALOX12) | P18054 | purified 12-hLO, xylenol orange hydroperoxide absorbance | Potency, µM (titrated, usually from 57.1 µM), without a hit: at the top dose activity change, negative = inhibition, usual class: inhibitors | 150,000 tested, 0.12% active | AID 1452; also: potency is read from the fitted curve at half-maximal effect; nearly all actives have a fitted effect of over 55% in size
Target sequence (P18054 whole entry, looked up): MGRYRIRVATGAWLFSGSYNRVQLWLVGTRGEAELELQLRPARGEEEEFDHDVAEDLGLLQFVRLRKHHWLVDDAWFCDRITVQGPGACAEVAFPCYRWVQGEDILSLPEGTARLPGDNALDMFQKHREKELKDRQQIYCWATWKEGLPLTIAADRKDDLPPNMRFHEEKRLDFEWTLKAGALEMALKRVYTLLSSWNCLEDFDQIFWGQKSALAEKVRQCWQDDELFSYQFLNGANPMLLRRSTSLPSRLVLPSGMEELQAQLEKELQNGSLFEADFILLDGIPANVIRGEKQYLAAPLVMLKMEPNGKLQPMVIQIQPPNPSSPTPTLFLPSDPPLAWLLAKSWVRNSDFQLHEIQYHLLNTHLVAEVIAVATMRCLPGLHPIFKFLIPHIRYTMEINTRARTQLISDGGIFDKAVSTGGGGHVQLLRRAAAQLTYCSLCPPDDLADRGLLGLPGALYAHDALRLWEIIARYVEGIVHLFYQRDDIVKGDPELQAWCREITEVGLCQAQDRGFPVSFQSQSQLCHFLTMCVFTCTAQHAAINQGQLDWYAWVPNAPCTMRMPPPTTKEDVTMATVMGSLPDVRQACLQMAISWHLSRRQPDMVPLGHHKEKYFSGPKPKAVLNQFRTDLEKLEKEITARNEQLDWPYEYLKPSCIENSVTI
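Hydroperoxide formation by human 12-lipoxygenase from 40 uM arachidonic acid was followed colorimetrically via ferric-xylenol orange complex, using the 573/405 nm absorbance ratio. Enzyme concentration was 150 nM, with 30 min reaction at room temperature.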
Starred values were filed as active, the others as inactive; ? = inconclusive; . = not tested or not shown; [ ] = another dose, or the depositor's remark. Unless noted, calls follow the shape of the dose curve; as a rule, active = well fitted curve in the direction sought with a large enough effect; inconclusive = small, poorly fitted or top-dose-only effect, or another doubt; inactive = no such curve, though single readings can be large; an effect the other way counts as inactive or inconclusive. Unless noted, % is scaled to controls: 0 for no effect and ±100 for the full control effect.

SMILES	PNC assembly inh	IMPase inh	IMPase Li cell	HPGD block	ALDH1A1 inh	12-hLO inh
O=C(O)c1ccc(-n2nc(C(F)(F)F)c3c2-c2ccoc2CC3)cc1	-5	?	11%[38.3 µM]	22µM*	-14%	-10%
COCC(=O)Nc1ccccc1-c1ccccc1	.	.	0%	.	-10%	.
O=C(c1cncc(Br)c1)N1CCc2ccccc2C1	?	-9	23%[38.3 µM]	10µM*	6%	7%
CC(C)NC(=O)N1CC[C@@]2(CCCN(S(C)(=O)=O)C2)C1	.	.	-4%	-3%	5%	-6%
CCOC(=O)c1c(C)[nH]c(C(=O)N/N=C/c2ccc(Br)cc2)c1C	-113*	0	3%	-15%	-5%	1%
c1ccc(CCNc2nc3ccccc3n3nnnc23)cc1	?	?	3.5µM*	-22%	10%	3%
Cn1c(SCc2nc(-c3ccccc3)no2)nnc1-c1cccs1	56	?	-6%	4%	3%	-7%
Cc1cccn2c(=O)c(C=O)c(N3CCCCCC3)nc12	-24	0	14%[38.3 µM]	-24%	11µM*	-11%
O=C(CCNc1cccc(C(F)(F)F)c1)c1ccco1	16	1	54%[38.3 µM]	-9%	2.5µM*	5%
Cc1cccc(C(=O)N2CCN(c3ccc([N+](=O)[O-])c(N4CCOCC4)c3)CC2)c1	32	2	-8%[38.3 µM]	-16%	5µM*	-10%
COc1ccc(CCNC(=O)c2ccc3c(=O)n(Cc4ccco4)c(=S)[nH]c3c2)cc1OC	?	3	-27%[38.3 µM]	-18%	2.5µM*	-10%
CC1(C)CCC(=O)N[C@H]1CC(=O)C[C@H]1NC(=O)CCC1(C)C	.	.	6%	2%	4%[13.5 µM]	-1%[11.4 µM]
C=C1C(=O)O[C@@H]2[C@@H]1CC/C(C)=C\CC[C@@]1(C)O[C@H]21	.	5[20.6 µM]	-5%	-1%	10µM*	-1%[25.6 µM]
Nc1nc(SCC(=O)N2CCc3ccccc3C2)[nH]c(=O)c1-c1ccccc1	-18	2	26%[38.3 µM]	-26%	22µM*	2%
Cc1ccc(C2OCC3(CO)COC(c4ccc(C)cc4)N23)cc1 (stereo unspecified)	-1	0	47%[38.3 µM]	-11%	4.5µM*	?
O=C(Nc1ccc(S(=O)(=O)NC2CCCCC2)cc1)c1ccc(Br)o1	?	3	21%[38.3 µM]	14µM*	-7%	-13%
CCN(CCCNC(=O)c1c(C)cc(=O)oc1C)c1ccccc1	?	5[1.84 µM]	38%[38.3 µM]	-19%	7.9µM*	27%
CSc1ccc(S(=O)(=O)N2CCN(Cc3ccc4c(c3)OCO4)CC2)cc1	8	1	8%	-3%	14µM*	3%
Cc1ccc(N(CC(=O)N2CC(=O)Nc3ccccc32)S(=O)(=O)c2ccc3c(c2)OCCO3)cc1	-100*	-5	3%	-14%	?	-5%
Cc1sc2nc(-c3cccnc3)[nH]c(=O)c2c1-c1ccccc1	.	.	4%	.	?	.
Cc1noc(C)c1-c1cncnc1NC1CC1	.	.	-2%	-8%	3%	0%
CC(=O)NNc1nc2ccccc2s1	58	-3	8%[38.3 µM]	-13%	4%	1%
Cc1ccc(N2C(=O)C3C(C2=O)N2CCCN2C3c2ccccc2)cc1C (stereo unspecified)	.	.	2%	.	-4%	.
CC1=NN(C(N)=S)C(=O)C1N=Nc1c(C)cc(C)cc1C (stereo unspecified)	7	3	2%[38.3 µM]	-21%	-14%	2%
N/C(CN1CCCC1=O)=N\OC(=O)c1ccccc1Cl	-87*	5	-5%	-14%	17%	2%
SMILES	PNC assembly inh	IMPase inh	IMPase Li cell	HPGD block	ALDH1A1 inh	12-hLO inh
Cc1ccccc1OCC1CO1 (stereo unspecified)	.	.	37%	-10%	?	4%
O=[N+]([O-])c1ccccc1NCCNc1ncc(C(F)(F)F)cc1Cl	-3	-9[1.84 µM]	24%[38.3 µM]	-16%	8%	-5%
CCCCC(=O)N/N=C/c1ccc(N2CCOCC2)c([N+](=O)[O-])c1	-4	.	-1%	3%	11µM*	-2%
COC(=O)c1ccc2c(=O)n(CCCCCC(=O)O)c(=S)[nH]c2c1	?	.	-4%	?	14µM*	-3%
O=C(Nc1cccc2ccccc12)c1nn(C23CC4CC(CC(C4)C2)C3)cc1[N+](=O)[O-]	10	?	6%[38.3 µM]	-15%	?	-5%
CCC1CCCCN1C(=O)COc1ccccc1NC(C)=O (stereo unspecified)	.	.	-6%	.	3.5µM*	.
CCCCCCCN1C2=NCCCN2c2ccccc21	.	.	24%	.	?	.
O=C1NC(=S)S/C1=C\c1ccc(SCc2ccccc2)o1	34	.	3%	18µM*	?	-19%
CC(C)(C)Nc1nc(Cl)nc(N(C#N)CN2C(=O)c3ccccc3S2(=O)=O)n1	.	.	-3%	.	9%	.
Cc1ccc(-n2c(-c3cccc(C)c3)n[nH]c2=S)cc1	-9	-11	-18%[38.3 µM]	22µM*	2%	-19%
COc1cccc(/C=N/NC(N)=S)c1OCc1ccccc1Cl	18	.	1%	-13%	12%	-12%
O=C(NCc1ccco1)c1cccc(S(=O)(=O)N2CCOCC2)c1	?	7	8%[38.3 µM]	-12%	-6%	0%
CCN(CC(=O)Nc1ccc(C(C)=O)cc1)CC(=O)Nc1ccccc1C(F)(F)F	.	.	-4%	.	10µM*	.
Cc1ccc(C(=O)OCC(=O)NCCN2C(=O)CSC2=O)cc1	?	.	-11%	-3%	-4%	1%
CCCCOC(=O)c1c(N)n(-c2ccc(OC)cc2OC)c2nc3ccccc3nc12	.	-5	.	.	.	.
Oc1ccc(/C=N/NC(=S)NC2CC3CCC2C3)cc1 (stereo unspecified)	.	.	.	.	7.1µM*	.
CCSC[C@@H](N)C(=O)O	.	.	-2%	-4%	-4%[13.5 µM]	-3%[11.4 µM]
CC1CN(C(=O)c2cccc(C(=O)N3CC(C)OC(C)C3)c2)CC(C)O1 (stereo unspecified)	1	-15	?	-9%	9%	0%
CS(=O)(=O)NC1c2cccc3cccc(c23)C1N1CCOCC1 (stereo unspecified)	-14	-2	6%	-12%	?	3%

Screening data as filed in PubChem.
